Results on four molecules are retold here after PubChem BioAssay (EPA / NIEHS).

Assay [1] addresses Paired box protein Pax-6 (Homo sapiens) (UniProt P26367). Briefly: ATG_Pax6_CIS: Attagene CIS-FACTORIAL HepG2 Assay for human Paired Box 6 (PAX6) (AID 2282956). The following applies: HepG2 CIS-FACTORIAL PAX6 reporter transcription, RNA readout; actives raise or lower the signal. A digest of the protocol: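 DMSO-referenced bidirectional fits of reporter mRNA fluorescence; HepG2 with transient cis-promoter MRTUs, 24 h post-dose, RT-PCR plus capillary electrophoresis detection.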

Assay [2] in a line: ATG_PXRE_CIS: Attagene CIS-FACTORIAL HepG2 Assay for human Pregnane X Receptor Element (PXRE) (AID 2282957). Conditions: HepG2 Attagene CIS-FACTORIAL PXRE reporter, mRNA; actives raise or lower the signal. A digest of the protocol:
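Using HepG2 transfected with multiple reporter transcription units, endogenous factor-driven transcription was scored as reporter mRNA after 24 h exposure.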

Assay [3] can be described thus: ATG_PPRE_CIS: Attagene CIS-FACTORIAL HepG2 Assay for human Peroxisome Proliferator-activated Response Element (PPRE) (AID 2282958). The following applies: HepG2 PPRE cis-element reporter, Attagene transcription factor profiling; actives raise or lower the signal. A digest of the protocol: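 After human HepG2 hepatoma cells were transiently transfected with cis-promoter reporter constructs, they were exposed to test chemicals for 24 hours. Reporter RNA was then reverse-transcribed, PCR-amplified, FAM-labeled, HpaI-digested and quantified by capillary electrophoresis.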

Assay [4] is described as follows: ATG_RORE_CIS: Attagene CIS-FACTORIAL HepG2 Assay for human RAR-related Orphan Receptor Element (RORE) (AID 2282959). Conditions: HepG2 Attagene cis-factorial RORE reporter, mRNA; actives raise or lower the signal. A digest of the protocol: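 Measured here: transcript induction of a cis-regulated reporter in HepG2 cells transiently transfected via FuGene 6. After 24 h, RNA was processed by RT-PCR and fluorescent capillary electrophoresis; DMSO defined baseline activity.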

Assay [5] in a line: ATG_Sox_CIS: Attagene CIS-FACTORIAL HepG2 Assay for human SRY-box transcription factor (SOX) (AID 2282960). Conditions: HepG2 Attagene cis-factorial SOX reporter, mRNA; actives raise or lower the signal. A digest of the protocol:
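Using transiently transfected HepG2 cells, reporter transcription driven by cis elements was assessed 24 h after dosing. Signal was fluorescence of capillary-separated RT-PCR products, with DMSO defining baseline activity.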

Assay [6] addresses Transcription factor Sp1 (Homo sapiens) (UniProt P08047). The experiment in a line: ATG_Sp1_CIS: Attagene CIS-FACTORIAL HepG2 Assay for human Specificity Protein 1 (Sp1) (AID 2282961). Conditions: HepG2 Sp1 cis-reporter transcription, actives raise or lower the signal. In a few lines: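 After transient transfection of HepG2 cells with cis-promoter reporter units and 24 h chemical treatment, reporter transcripts were quantified by RT-PCR and capillary electrophoresis fluorescence. Gain- and loss-of-signal fitted against DMSO.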

Assay [7] is described as follows: ATG_SREBP_CIS: Attagene CIS-FACTORIAL HepG2 Assay for human Sterol Regulatory Element Binding (SREBP) (AID 2282962). The following applies: HepG2 Attagene cis-factorial SREBP reporter, mRNA; actives raise or lower the signal. A digest of the protocol:
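In this cis-format assay, HepG2 liver cells express reporters controlled by promoter elements responsive to native transcription factors. Exposure lasts 24 h; reporter mRNA fluorescence from capillary electrophoresis gives the signal, fitted bidirectionally against DMSO.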

The target in assay [8] is Signal transducer and activator of transcription 3 (Homo sapiens) (UniProt P40763). Briefly: ATG_STAT3_CIS: Attagene CIS-FACTORIAL HepG2 Assay for human Signal Transducer and Activator of Transcription 3 (STAT3) (AID 2282963). The following applies: HepG2, Attagene cis-factorial STAT3 reporter transcription; actives raise or lower the signal. In a few lines:
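Cis-factorial format: endogenous transcription factors in HepG2 drive transfected reporter units. After 24 h treatment, reporter RNA was reverse-transcribed, amplified, FAM-labelled and HpaI-digested before CE analysis; activity scored in both directions against DMSO.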

The nature of assay [9]: ATG_TA_CIS: Attagene CIS-FACTORIAL HepG2 Assay for human TA Basal Promoter (AID 2282964). The following applies: HepG2 Attagene CIS-factorial TA basal promoter reporter; actives raise or lower the signal. In a few lines:
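Fluorescence from labelled RT-PCR reporter fragments, separated by capillary electrophoresis, gives the signal. Cells: HepG2 transiently carrying multiple reporter units, 24 h chemical dosing. Gain or loss relative to DMSO.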

Assay [10] is described as follows: ATG_TCF_b_cat_CIS: Attagene CIS-FACTORIAL HepG2 Assay for human T-Cell-Factor with beta-catenin (TCF/b-cat) (AID 2282965). The following applies: HepG2 TCF/beta-catenin cis-reporter transcription, actives raise or lower the signal. In a few lines:
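Measured: reporter mRNA in HepG2 transiently transfected with cis-promoter reporter units, 24 h after chemical addition. Fitting was bidirectional, DMSO as negative control.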

A short description of assay [11]: ATG_TAL_CIS: Attagene CIS-FACTORIAL HepG2 Assay for human TAL Basal Promoter (AID 2282966).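 Note: background control endpoint measuring basal TAL promoter reporter mRNA not a specific factor.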 The following applies: HepG2 Attagene cis-factorial TAL promoter reporter; actives raise or lower the signal. In a few lines:
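After 24 hours of chemical exposure, transfected HepG2 cells yielded RNA that was converted to 6-FAM-labelled, HpaI-digested reporter fragments for capillary electrophoresis. Values derive from bidirectional fitting against DMSO controls.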

The nature of assay [12]: ATG_TGFb_CIS: Attagene CIS-FACTORIAL HepG2 Assay for human Transforming Growth Factor (TGF) (AID 2282967). Conditions: HepG2 Attagene CIS TGFb reporter, mRNA transcription; actives raise or lower the signal. A digest of the protocol:
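Bidirectional fitting relative to DMSO gave the endpoint. Underlying data: reporter mRNA from HepG2 cells carrying transiently transfected cis-regulated reporter constructs, harvested 24 h after dosing and analyzed by RT-PCR and capillary electrophoresis.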

The nature of assay [13]: ATG_VDRE_CIS: Attagene CIS-FACTORIAL HepG2 Assay for human Vitamin D Receptor Element (VDRE) (AID 2282968). Conditions: HepG2 VDRE cis-reporter transcription, actives raise or lower the signal. A digest of the protocol: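 Measures endogenous factor activity through cis-element-driven reporter transcripts in transiently transfected HepG2. Cells are treated 24 h; reporter mRNA is quantified by RT-PCR and capillary electrophoresis; fitting is bidirectional.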

Assay [14] concerns the target Steroid hormone receptor ERR1 (Homo sapiens) (UniProt P11474). Briefly: ATG_ERRa_TRANS: Attagene TRANS-FACTORIAL HepG2 Assay for human Estrogen-Related Receptor alpha (ERRa) (AID 2282971; active = hit-call score of the fitted dose curve at least 0.9, where 1 is the maximum). Conditions: HepG2 Attagene TRANS reporter, ERRa transactivation. In a few lines:
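Reporter transcript induction was quantified by RT-PCR and capillary electrophoresis of FAM-labelled, HpaI-cut products after 24 h treatment of HepG2 cells carrying transiently transfected GAL4-UAS reporter units and an exogenous ERRa-Gal4 fusion; activity scored as increase over DMSO.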

Assay [15] has as its target X-box-binding protein 1 (Homo sapiens) (UniProt P17861). Briefly: ATG_Xbp1_CIS: Attagene CIS-FACTORIAL HepG2 Assay for human X-box Binding Protein 1 (XBP1) (AID 2282972). The following applies: HepG2 XBP1 cis-element reporter, Attagene multiplex; actives raise or lower the signal. A digest of the protocol: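 Changes in reporter transcript abundance, read by RT-PCR and capillary electrophoresis, reflect endogenous transcription factor activity. Transfected HepG2 cells received compound for 24 hours; DMSO defined baseline for bidirectional analysis.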

The nature of assay [16]: ATG_M_19_TRANS: Attagene TRANS-FACTORIAL HepG2 Assay for M19 Transcription Factor (Internal Marker) (AID 2282974; active = hit-call score of the fitted dose curve at least 0.9, where 1 is the maximum). Conditions: HepG2 Attagene TRANS-FACTORIAL M19 internal marker reporter. A digest of the protocol:
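Gain-of-signal in reporter mRNA, relative to DMSO, was scored from capillary electrophoresis fluorescence. HepG2 cells carried transiently transfected multiple reporter transcription units and were incubated with test chemicals for 24 h.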

Assay [17] in a line: ATG_GAL4_TRANS: Attagene TRANS-FACTORIAL HepG2 Assay for GAL4 (Internal Marker) (AID 2282976; active = hit-call score of the fitted dose curve at least 0.9, where 1 is the maximum). The following applies: HepG2 Attagene TRANS GAL4 internal marker reporter. A digest of the protocol: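 First, HepG2 cells were transfected with reporter units under GAL4-UAS control. Next, they were treated with chemical for 24 h. Finally, RNA was reverse-transcribed, PCR-amplified, FAM-labelled and resolved by capillary electrophoresis, with induction scored against DMSO.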

The target of assay [18] is Nuclear receptor subfamily 1 group I member 3 (Homo sapiens) (UniProt Q14994). Briefly: ATG_CAR_TRANS: Attagene TRANS-FACTORIAL HepG2 Assay for human Constitutive Androstane Receptor (CAR) (AID 2282969; active = hit-call score of the fitted dose curve at least 0.9, where 1 is the maximum;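 note: activators raise reporter mRNA above DMSO so AC50 marks induction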). The following applies: HepG2 Attagene TRANS-FACTORIAL CAR reporter. A digest of the protocol: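 Signal is reporter mRNA induction relative to DMSO, measured 24 h after dosing by RT-PCR with fluorescent primer extension and capillary electrophoresis. Human HepG2 liver cells carried transiently transfected chimeric NR-Gal4/GAL4-UAS reporter constructs.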
Nuclear receptor subfamily 1 group I member 3 (Homo sapiens), sequence (Q14994 whole entry, looked up, the tested form may be a part): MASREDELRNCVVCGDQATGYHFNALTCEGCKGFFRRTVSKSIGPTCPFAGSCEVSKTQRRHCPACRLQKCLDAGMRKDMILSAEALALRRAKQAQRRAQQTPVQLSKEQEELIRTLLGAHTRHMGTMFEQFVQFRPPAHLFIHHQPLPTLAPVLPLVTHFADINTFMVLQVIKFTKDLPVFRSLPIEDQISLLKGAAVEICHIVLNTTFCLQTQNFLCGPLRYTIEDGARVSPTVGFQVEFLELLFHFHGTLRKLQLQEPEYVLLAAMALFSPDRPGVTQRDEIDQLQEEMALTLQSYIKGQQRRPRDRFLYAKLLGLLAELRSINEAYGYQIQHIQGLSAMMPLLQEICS

Assay [19] addresses Estrogen receptor (Homo sapiens) (UniProt P03372). Briefly: ATG_ERa_TRANS: Attagene TRANS-FACTORIAL HepG2 Assay for human Estrogen Receptor alpha (ERa) (AID 2282970; active = hit-call score of the fitted dose curve at least 0.9, where 1 is the maximum). The following applies: HepG2 Attagene TRANS ERa GAL4 reporter, mRNA. In a few lines:
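Liver-derived HepG2 cells expressing chimeric nuclear receptor-Gal4 proteins from transient transfection were exposed for 24 hours. Gain of reporter mRNA signal versus DMSO, read by capillary electrophoresis of FAM-labelled PCR products, was recorded.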

By AC50 is commonly meant the midpoint of the concentration-response curve, whichever way the signal moves.

Records with an inconclusive call do not appear. Activity calls are given as the source filed them. Rule for the calls, unless noted: active = hit-call score of the fitted dose curve at least 0.9, where 1 is the maximum; inactive = score below 0.9.

Signal transducer and activator of transcription 3 (Homo sapiens), sequence (P40763 whole entry, looked up): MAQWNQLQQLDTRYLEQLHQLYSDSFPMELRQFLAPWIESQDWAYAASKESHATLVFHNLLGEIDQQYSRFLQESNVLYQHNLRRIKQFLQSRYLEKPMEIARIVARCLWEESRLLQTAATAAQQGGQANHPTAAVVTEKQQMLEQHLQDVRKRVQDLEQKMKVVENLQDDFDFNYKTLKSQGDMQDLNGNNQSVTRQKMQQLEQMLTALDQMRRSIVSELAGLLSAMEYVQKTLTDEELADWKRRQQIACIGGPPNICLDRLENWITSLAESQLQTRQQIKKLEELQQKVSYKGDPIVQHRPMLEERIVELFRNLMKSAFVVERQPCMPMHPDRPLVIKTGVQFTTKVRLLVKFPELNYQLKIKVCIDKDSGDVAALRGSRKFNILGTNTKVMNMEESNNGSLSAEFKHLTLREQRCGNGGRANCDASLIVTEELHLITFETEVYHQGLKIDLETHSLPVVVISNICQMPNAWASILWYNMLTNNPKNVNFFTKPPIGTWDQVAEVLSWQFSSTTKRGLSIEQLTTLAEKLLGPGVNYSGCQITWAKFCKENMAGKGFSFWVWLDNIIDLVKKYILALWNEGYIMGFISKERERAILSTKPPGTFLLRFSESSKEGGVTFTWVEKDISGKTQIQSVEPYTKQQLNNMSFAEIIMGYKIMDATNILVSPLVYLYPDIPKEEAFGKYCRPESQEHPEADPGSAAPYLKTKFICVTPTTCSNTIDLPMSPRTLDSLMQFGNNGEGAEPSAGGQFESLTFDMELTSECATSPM
X-box-binding protein 1 (Homo sapiens), sequence (P17861 whole entry, looked up): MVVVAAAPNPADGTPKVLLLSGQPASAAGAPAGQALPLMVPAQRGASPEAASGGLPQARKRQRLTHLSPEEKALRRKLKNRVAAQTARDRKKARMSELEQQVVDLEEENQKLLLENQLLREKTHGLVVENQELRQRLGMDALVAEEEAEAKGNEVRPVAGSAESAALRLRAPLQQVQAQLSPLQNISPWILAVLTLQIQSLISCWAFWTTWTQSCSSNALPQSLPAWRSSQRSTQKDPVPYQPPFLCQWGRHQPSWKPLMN
Paired box protein Pax-6 (Homo sapiens), sequence (P26367 whole entry, looked up): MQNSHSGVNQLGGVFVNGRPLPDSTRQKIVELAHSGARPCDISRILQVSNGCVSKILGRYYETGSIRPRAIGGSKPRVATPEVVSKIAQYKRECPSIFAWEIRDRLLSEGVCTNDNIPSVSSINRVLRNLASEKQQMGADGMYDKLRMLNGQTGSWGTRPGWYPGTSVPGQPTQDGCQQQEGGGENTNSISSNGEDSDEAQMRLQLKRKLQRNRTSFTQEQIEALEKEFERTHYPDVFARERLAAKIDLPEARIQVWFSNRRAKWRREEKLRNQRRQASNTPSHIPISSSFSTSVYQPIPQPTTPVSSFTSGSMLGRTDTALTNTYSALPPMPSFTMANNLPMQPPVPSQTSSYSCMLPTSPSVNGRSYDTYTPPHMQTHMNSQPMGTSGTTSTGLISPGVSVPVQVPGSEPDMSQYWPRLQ
Transcription factor Sp1 (Homo sapiens), sequence (P08047 whole entry, looked up): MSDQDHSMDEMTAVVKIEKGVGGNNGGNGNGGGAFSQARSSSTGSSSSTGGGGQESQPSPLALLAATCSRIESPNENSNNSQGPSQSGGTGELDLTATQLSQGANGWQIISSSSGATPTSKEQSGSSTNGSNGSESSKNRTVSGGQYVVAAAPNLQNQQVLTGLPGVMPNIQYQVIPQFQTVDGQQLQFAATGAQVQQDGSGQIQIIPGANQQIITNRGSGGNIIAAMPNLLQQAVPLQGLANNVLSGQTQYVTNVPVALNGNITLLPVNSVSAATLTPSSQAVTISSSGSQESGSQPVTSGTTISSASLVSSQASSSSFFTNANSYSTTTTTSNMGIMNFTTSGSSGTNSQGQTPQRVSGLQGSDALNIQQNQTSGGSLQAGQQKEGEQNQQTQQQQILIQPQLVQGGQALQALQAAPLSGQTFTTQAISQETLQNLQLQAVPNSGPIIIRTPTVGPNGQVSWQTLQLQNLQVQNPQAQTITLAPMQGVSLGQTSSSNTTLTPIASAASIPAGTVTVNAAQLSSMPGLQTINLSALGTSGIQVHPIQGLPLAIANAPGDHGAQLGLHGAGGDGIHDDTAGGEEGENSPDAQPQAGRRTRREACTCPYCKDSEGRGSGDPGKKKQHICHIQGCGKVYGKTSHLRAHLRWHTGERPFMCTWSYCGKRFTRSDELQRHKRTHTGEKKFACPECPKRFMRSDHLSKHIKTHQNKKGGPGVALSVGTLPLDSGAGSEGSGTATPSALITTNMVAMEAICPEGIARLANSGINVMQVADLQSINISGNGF
Steroid hormone receptor ERR1 (Homo sapiens), sequence (P11474 whole entry, looked up, the tested form may be a part): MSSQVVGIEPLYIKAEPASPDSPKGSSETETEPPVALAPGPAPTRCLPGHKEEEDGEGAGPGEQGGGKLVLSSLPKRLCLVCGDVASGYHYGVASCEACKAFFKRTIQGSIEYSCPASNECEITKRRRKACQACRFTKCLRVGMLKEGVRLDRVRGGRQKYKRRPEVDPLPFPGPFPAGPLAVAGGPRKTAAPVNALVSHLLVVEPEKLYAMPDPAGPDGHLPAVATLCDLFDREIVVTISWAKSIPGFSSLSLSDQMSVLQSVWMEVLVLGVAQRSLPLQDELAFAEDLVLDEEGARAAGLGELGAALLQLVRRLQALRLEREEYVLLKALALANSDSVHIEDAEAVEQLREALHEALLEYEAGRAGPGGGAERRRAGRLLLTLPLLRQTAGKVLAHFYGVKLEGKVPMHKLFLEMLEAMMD
Estrogen receptor (Homo sapiens), sequence (P03372 whole entry, looked up, the tested form may be a part): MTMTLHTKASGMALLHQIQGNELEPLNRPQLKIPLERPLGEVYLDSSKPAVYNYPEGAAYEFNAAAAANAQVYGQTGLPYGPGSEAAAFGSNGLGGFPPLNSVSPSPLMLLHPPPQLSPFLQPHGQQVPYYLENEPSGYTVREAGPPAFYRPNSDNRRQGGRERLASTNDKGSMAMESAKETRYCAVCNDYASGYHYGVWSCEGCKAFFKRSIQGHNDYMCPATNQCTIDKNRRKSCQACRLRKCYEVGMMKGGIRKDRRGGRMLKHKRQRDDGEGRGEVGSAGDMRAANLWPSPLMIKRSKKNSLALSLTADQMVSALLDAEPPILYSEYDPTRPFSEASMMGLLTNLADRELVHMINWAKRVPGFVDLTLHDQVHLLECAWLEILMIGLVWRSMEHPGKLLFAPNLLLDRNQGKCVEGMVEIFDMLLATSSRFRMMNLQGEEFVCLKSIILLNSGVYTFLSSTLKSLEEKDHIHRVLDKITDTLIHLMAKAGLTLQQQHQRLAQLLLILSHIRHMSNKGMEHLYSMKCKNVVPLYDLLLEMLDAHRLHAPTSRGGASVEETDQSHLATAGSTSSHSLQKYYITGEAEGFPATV

Regarding `CCCC(=O)OCc1ccccc1`, the call in assay [1], in assay [2], in assay [3], in [4], in assay [5] and in assay [6] was inactive. For the same molecule, the call in [7], in assay [8], in [9], in [10], in assay [11] and in assay [12] was inactive. For the same molecule, the molecule was called inactive in assay [13], in assay [14], in [15], in assay [16] and in assay [17].
For `O=C(O)c1cc2ccccc2nc1C(=O)O`, the call in assay [1], in assay [2], in [3], in [4], in [5] and in assay [6] was inactive. Besides, the result in assay [7], in [8], in [9], in assay [10], in [11] and in assay [12] was inactive. Further, the result in assay [13] and in [15] was inactive.
Regarding `O=C(Oc1ccccc1)c1ccc2ccccc2c1O`, the result in assay [1], in assay [5], in assay [6], in [7], in assay [10] and in assay [11] was inactive. In addition, the molecule was called inactive in assay [18], in [19] and in [14]. Further, the AC50 in assay [2] is 21.5 µM (active); in [3] it was 41.6 µM (active); in assay [4], 34.3 µM (active); in assay [8], 26.1 µM (active); in assay [9], 54.9 µM (active); in assay [12], 49 µM (active). In addition, the AC50 in assay [13] was 26.4 µM (active); in assay [15] it was 38.6 µM (active).
On to `Cc1cccc(N)n1`, for which the outcome in assay [1], in assay [2], in [3], in assay [4], in assay [5] and in assay [6] was inactive. Further, the molecule was classed as inactive in assay [7], in assay [8], in assay [9], in [10], in assay [11] and in assay [12]. Also, the molecule was called inactive in assay [13], in [15] and in assay [16].
